# Source: PubChem
# TLR4 MyD88 comp: TLR4-MyD88 interaction inhibition in cells; O00206+Q99836; HeLa CL3-4 TLR4/MyD88 BLA complementation, FRET ratio; inhibition, % at 8.4 µM; actives 0.18% (n = 200,000); in the data active = inhibition above about 25%
# m5-HT2A agonist: mouse HTR2A agonism via beta-arrestin recruitment; activation, % at 7.6 µM; actives 0.66% (n = 360,000); P35363; CHO-K1 mHTR2A beta-arrestin complementation, luminescence; percent of 30 µM serotonin response;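 active = activation above a run cutoff, the mean activation of all tested compounds plus 3 SD, cut at about 14% in these data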
# Rtt109 HAT inh: inhibitors of Candida albicans Rtt109/Vps75 histone acetyltransferase | Q5AAJ8 | purified Rtt109/Vps75, ThioGlo CoA-SH fluorescence, 4 h | inhibition, % at 34.9 µM | actives 0.16% (n = 330,000) | AID 540336;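 active = inhibition of at least 50% in every replicate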
# LANA-H2A inh: blocks KSHV LANA binding to histone H2A/H2B. inhibition, % (no concentration beside the values). AID 2629. actives 0.6% (n = 320,000). Q9QR71. cell-free LANA-H2A/H2B peptide, fluorescence polarization; in the data active = inhibition mostly above about 10%, no sharp cut-off; inactive = mostly below about 6.7%
# TLR9-MyD88 inh: inhibitors of human TLR9-MyD88 binding; inhibition, % at 4.98 µM; AID 504734; actives 0.21% (n = 340,000); CHO BLA complementation TLR9-MyD88, CCF4 FRET ratio; Q9NR96+Q99836;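 active = inhibition above the mean over all tested compounds plus 3 SD, cut at about 21% in these data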
# NOD2 RIPK2 PPI: NOD2-RIPK2 protein interaction inhibition | O43353 | CHO BLA complementation NOD2-RIPK2, CCF4 ratio | inhibition, % at 4.98 µM | actives 0.38% (n = 360,000) | AID 624267; in the data active = inhibition above about 21%
# TLR9-MyD88 conf: TLR9-MyD88 interaction inhibition, confirmation; CHO TLR9/MyD88 BLA complementation, CCF4 FRET ratio; AID 540250; inhibition, % at 4.98 µM; shares compounds with TLR9-MyD88 inh; actives 51% (n = 680);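 active = mean inhibition across three repeats above about 21% taken from the earlier screen, limit read from the data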;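 note: blue over green emission ratio reports constitutive TLR9 MyD88 association via BLA complementation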
# BLA counter-1: beta-lactamase reporter inhibition, counter-screen artifact; shares compounds with TLR9-MyD88 inh; CHO-BLA cells, CCF4 FRET ratio, BLA reporter; inhibition, % at 4.98 µM; actives 7% (n = 680);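 active = mean inhibition above a 50% cutoff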;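 note: counterscreen of TLR9-MyD88 hits on CMV-driven BLA in CHO-K1 cells; higher means less blue over green ratio so more BLA blockade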
# TLR9 CHO cytotox: CHO cell toxicity counter-screen for TLR9-MyD88 inhibitors; actives 39% (n = 680); shares compounds with TLR9-MyD88 inh; inhibition, % at 4.98 µM; AID 588336; TLR9-MyD88 CHO cells cytotoxicity, luminescence; in the data active = inhibition above about 11%
# NOD2-RIPK2 conf: confirmation of human NOD2-RIPK2 interaction inhibitors. inhibition, % at 4.98 µM. AID 624370. shares compounds with NOD2 RIPK2 PPI. CHO cells, NOD2-RIPK2 BLA complementation, CCF4 FRET. actives 70% (n = 1,200);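 active = mean inhibition across replicates above a set limit taken from the earlier primary screen, cut at about 21% in these data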
# BLA counter-2: hits BLA reporter in NOD2-RIPK2 inhibitor counterscreen; AID 624371; actives 57% (n = 1,200); CHO BLA reporter, CCF4 FRET ratio; shares compounds with NOD2 RIPK2 PPI; inhibition, % at 4.98 µM;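 active = mean inhibition above the low-control mean inhibition plus three low-control SD, cut at about 11% in these data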
# Hits are given with their value; – = inactive; · = no result shown; ! = not confirmed by another sample. This is a sample that favours compounds with a hit; in the whole collection about 1.8% have one here.
SMILES,TLR4 MyD88 comp,m5-HT2A agonist,Rtt109 HAT inh,LANA-H2A inh,TLR9-MyD88 inh,NOD2 RIPK2 PPI,TLR9-MyD88 conf,BLA counter-1,TLR9 CHO cytotox,NOD2-RIPK2 conf,BLA counter-2
CC(C)(C)n1nnnc1C(c1ccccc1)N1CCN(c2ccccn2)CC1 (stereo unspecified),·,–,·,·,·,–,·,·,·,·,·
COc1ccc(C(C#N)=Cc2cccc(OC)c2OC)cc1,·,–,·,·,–,–,·,·,·,·,·
Cc1ccccc1COc1cccn2c(N(C)C(=O)CCC3CCCC3)c(C)nc12,·,–,·,·,·,–,·,·,·,·,·
O=C(Nc1ccccc1)c1nnsc1S(=O)c1ccc(Cl)cc1 (stereo unspecified),–,–,–,–,23.5,33.0,36.9,–,96.5,78.2,25.3
Cc1cccc(C)c1NC(=O)C1(C)CN(S(C)(=O)=O)CC(=O)N1CCc1ccccc1F (stereo unspecified),·,–,·,·,·,–,·,·,·,·,·
O=C(Nc1ccon1)c1ccc(N2CCCCC2)c([N+](=O)[O-])c1,–,–,·,–,–,–,·,·,·,·,·
Cc1ccc([C@H]2C(C(=O)O)=CC[C@@H](c3ccc(Cl)cc3)N2S(=O)(=O)c2ccccc2C)cc1,·,–,–,–,–,–,·,·,·,·,·
CCc1ccc(NC(=O)c2noc3c2CCCCC3)cc1,–,–,–,–,–,–,·,·,·,·,·
COc1cc(C(=O)N2CCN(S(=O)(=O)c3ccc(C)cc3)CC2)ccc1OCC(=O)N1CCOCC1,·,–,–,·,–,–,·,·,·,·,·
COc1ccc(CCN2C(=O)NC(NS(=O)(=O)c3ccccc3)(C(F)(F)F)C2=O)cc1OC (stereo unspecified),·,–,–,–,–,–,·,·,·,·,·
COc1ccc(/C=C/c2nc3cc(-c4ccccc4)ccc3o2)cc1O,–,–,–,–,21.5,23.0,–,–,11.3,–,27.2
CC[C@@]1(O)C(=O)OCc2c1cc1n(c2=O)Cc2cc3c(CN(C)C)c(O)ccc3nc2-1,·,–,–,68.2,54.1,71.6,49.3,52.2,60.4,81.2,78.5
C=CCn1c(Sc2ncc([N+](=O)[O-])s2)n[nH]c1=O,·,–,–,–,32.3,62.7,44.2,–,99.4,76.7,14.8
CCC(C)c1ccccc1NC(=O)COC(=O)C1=COCCO1 (stereo unspecified),–,–,–,–,–,–,·,·,·,·,·
O=C(c1nnsc1S(=O)c1ccc(Cl)cc1)N1CCOCC1 (stereo unspecified),–,–,136.1,·,27.5,51.6,30.6,–,100.9,67.9,21.4
COC(=O)[C@@H]1C[C@@]2(O)[C@H](O)[C@H](O)[C@H](O)C[C@H]2N1CC1CC1,·,–,–,–,–,–,·,·,·,·,·
Nc1cccc2c1C(=O)N(C(=O)c1cccc(S(=O)(=O)N3CCCCCC3)c1)C2=O,–,–,–,–,25.3,28.2,–,–,–,33.3,38.2
CC1=Nc2ccc(C)cc2/C1=C/c1c(N)n2oc(C)cc2nc1=O,–,–,–,–,21.2!,55.1,–,–,–,41.5,29.1
CCc1ccccc1Oc1nc(NCc2ccccc2)nc2ccsc12,·,–,·,·,·,–,·,·,·,·,·
O=C(c1ccccc1)c1cc(Cl)ccc1N1C(=O)C=CC1=O,–,–,·,·,33.1,58.8,37.5,–,96.3,89.0,22.6
CN(C)c1ccc2c(=O)cc[nH]c2c1,·,–,·,·,·,–,·,·,·,·,·
O=S(=O)(Nc1cccc2cccnc12)c1ccccc1,·,–,–,–,34.9,38.8,–,–,98.4,54.2,17.6
COc1ccc(C(=O)/C=C/c2ccc(N(C)C)cc2)c(OC)c1,·,–,–,–,36.1,59.2,29.0,–,–,62.4,65.8
